Several values for one entry are separate records, joined by “and”; a condition that tells them apart may be missing. Equal entries are not always repeated. Among all 220,000 compounds or so, about 530 (0.24%) were called active. The list comes from a sample in which actives are over-represented; it also holds similar structures and randomly drawn compounds. Entries with a potency or affinity are not part of this list. Values without a mark were called inactive. Rule as the data show it: active = inhibition above about 13%; inconclusive = no clear call, values can overlap the other calls; inactive = below that.
These molecules were tested against Bifunctional protein GlmU (Mycobacterium tuberculosis (strain ATCC 25618 / H37Rv)) (UniProt P9WMN3) (assay: inhibition of mycobacterial GlmU enzyme – biochemical, glucosamine-1-phosphate acetyltransferase (AID 1376;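 also: 0% = complete reaction with vehicle and 100% = reaction without substrate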)). Details: M. tuberculosis GlmU acetyltransferase enzyme assay; active compounds read high;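 tested at 30 µM in the primary screen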.
Sequence of Bifunctional protein GlmU (Mycobacterium tuberculosis (strain ATCC 25618 / H37Rv)) (P9WMN3 whole entry, looked up): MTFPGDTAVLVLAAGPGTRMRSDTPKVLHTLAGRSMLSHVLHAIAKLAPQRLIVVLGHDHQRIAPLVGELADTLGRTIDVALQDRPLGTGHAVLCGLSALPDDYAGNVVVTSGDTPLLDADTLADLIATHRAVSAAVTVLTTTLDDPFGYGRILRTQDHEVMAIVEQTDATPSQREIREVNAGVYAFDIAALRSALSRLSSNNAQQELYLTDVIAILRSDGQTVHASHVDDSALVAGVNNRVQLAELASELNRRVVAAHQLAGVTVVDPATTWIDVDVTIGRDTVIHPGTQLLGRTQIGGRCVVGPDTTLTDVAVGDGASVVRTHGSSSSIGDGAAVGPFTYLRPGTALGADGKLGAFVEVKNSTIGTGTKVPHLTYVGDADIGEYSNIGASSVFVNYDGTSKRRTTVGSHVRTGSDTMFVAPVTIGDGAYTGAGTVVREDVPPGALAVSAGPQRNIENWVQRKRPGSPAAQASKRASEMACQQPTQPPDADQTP
Molecule `COc1cc(/C=C(\C#N)c2nc3ccccc3s2)cc([N+](=O)[O-])c1O` has an inhibition of 6.33%. In the case of `Cc1c(-c2ccco2)[n+](=O)c2c(n1[O-])CCC2`, the inhibition is reported as 14.9% (active). In the case of `COC(=O)C(C(=O)OC)c1ncccc1[N+](=O)[O-]`, the inhibition is reported as 3.41%. `C=CCOc1c(CNc2cccc(C(=O)O)c2)cccc1OC` was tested, and the inhibition was -2.58%. Molecule `CCC(=O)N1CCc2cc(Br)cc(S(=O)(=O)CCC(=O)N(CC)CC)c21` has an inhibition of -2.77%. `CC(C)CCn1c(=O)c2ccccc2n2c(CN3CCCC3)nnc12` gave an inhibition of -3.44%. `Cc1cccc(NC(=O)c2ccc(COc3ccc4ccccc4c3)o2)n1` gave an inhibition of -0.95%. With `Cc1nc2nc3c(cn2n1)C(=O)CC(c1ccccc1)C3` (configuration not stated) the inhibition was 15% (active). For `O=C(COC(=O)c1ccc(S(=O)(=O)N2CCCC2)cc1)Nc1ccc(N2CCOCC2)cc1`, the inhibition was -1.26%. `NNC(=O)COc1ccc(-c2n[nH]c(C(F)(F)F)c2-c2ccc(Br)cc2)c(O)c1` showed an inhibition of -2.65%. Work on `O=C(NCCO)c1ccc2nc(-c3ccco3)c(-c3ccco3)nc2c1` yielded an inhibition of 5.04%. With `O=S(=O)(N1CCOCC1)n1cnc2ccccc21` the inhibition was 3.88%. In the case of `COc1ccc(/C=N/N(Cc2ccccc2)c2ccccc2)cc1O`, the inhibition is reported as 6.68%. With `COc1cc(/C=N/n2c(-c3n[nH]c4c3CCC4)n[nH]c2=S)cc(OC)c1O` the inhibition was 0.14%. For `CC(=O)N(C)N1c2ccccc2CCc2ccccc21`, the inhibition was -8.48%. Molecule `CC(C)CNc1c(N)c(=O)oc2ccccc12` has an inhibition of -2.95%. In the case of `COC(=O)CN(c1nc(C)c(Cl)c(OC)n1)S(=O)(=O)c1ccc(C)cc1`, the inhibition is reported as 25.4% (active). `Nc1ccc(Cc2ccc(N)c(C(=O)O)c2)cc1C(=O)O` showed an inhibition of 7.1%. Molecule `O=C1NC(=S)S/C1=C/c1ccc(N2CCOCC2)o1` has an inhibition of 11.4%. Molecule `O=C(O)c1ccc(C(=O)O)c(C(=O)c2ccccc2)c1` has an inhibition of 1.74%. In the case of `CC(=O)[C@@H]1[C@@H](C)N(Cc2ccccc2)C(=O)N[C@H]1c1cccc(C(F)(F)F)c1`, the inhibition is reported as 3.76%. With `CC(C)(C)c1ccc(Oc2ccc(NC(=O)c3cccs3)cn2)cc1` the inhibition was -0.97%. Molecule `Cc1cc(C)n2nc(CC(=O)NCc3ccc(F)cc3)nc2n1` has an inhibition of 3.44%. `COc1ccc(N2C(=O)CC(N(C)CCc3ccc(OC)c(OC)c3)C2=O)cc1` (configuration not stated) gave an inhibition of -4.91%. `Cc1ccccc1-n1c(-c2ccoc2C)n[nH]c1=S` gave an inhibition of 5.31%. For `Cc1ccc(C)c2[nH]c(=O)c(CN(Cc3ccc4c(c3)OCO4)Cc3nnnn3Cc3ccco3)cc12`, the inhibition was 2.41%. `Cc1ccc(C)n1-c1sc2c(c1C(=O)O)CCCC2` was tested, and the inhibition was 11.2%. In the case of `CCCCNC(=O)Oc1c(Br)cc2sc(=O)oc2c1Br`, the inhibition is reported as 13.8% (active). Molecule `O=C(COC(=O)c1cccs1)NCC1CCCCC1` has an inhibition of -4.05%. Work on `CCP(=O)(c1ccccc1)C(C)(C)O` (configuration not stated) yielded an inhibition of 4.81%. `Cc1ccc(N2C(=O)CS/C2=C(\C(Cl)=C(Cl)Cl)[N+](=O)[O-])cc1` was tested, and the inhibition was 12.9% (active). `Cc1ccc(C)c(Cn2nnc3c(=O)[nH]c(C(=O)NCC4CCCO4)nc32)c1` (configuration not stated) gave an inhibition of 0.99%. Molecule `CCSc1nc2c(c(=O)[nH]c(=O)n2C)n1CC(O)COc1ccccc1` (configuration not stated) has an inhibition of -3.27%. With `Cc1ccc(CNC(=O)CCS(=O)(=O)c2ccc(C)cc2)cc1` the inhibition was -0.32%. `CC(=O)Nc1ccc2nc(NS(=O)(=O)c3ccc(C)cc3)sc2c1` was tested, and the inhibition was 3.98%. Molecule `O=C1OCc2cccc([N+](=O)[O-])c21` has an inhibition of 7.84%. `COc1ccc(CN2C(=O)NC(=O)/C(=C/c3ccc([N+](=O)[O-])o3)C2=O)cc1` was tested, and the inhibition was 19.9% (active). `C=CCn1c(-c2c(C)nc3cc(C)ccn23)n[nH]c1=S` was tested, and the inhibition was 0.98%. In the case of `O=c1oc2ccccc2c(Nc2ccc(O)cc2)c1[N+](=O)[O-]`, the inhibition is reported as 13.3% (active). In the case of `CSc1nsc(/C=C/Nc2ccc(C(=O)O)cc2)c1C#N`, the inhibition is reported as -2.44%. In the case of `CC1CN(c2ccc([N+](=O)[O-])c(NCCOc3ccccc3)c2)CCN1` (configuration not stated), the inhibition is reported as 1.45%. `Cc1ccc2c(c1)C(c1ccccc1)C(=O)O2` (configuration not stated) was tested, and the inhibition was 2.36%. In the case of `NC(=O)[C@H]1CC2(CC(c3cccc(NC(=O)CC(c4ccccc4)c4ccccc4)c3)=NO2)CN1C(=O)CC(c1ccccc1)c1ccccc1` (some centres not stated), the inhibition is reported as 2.76%. Work on `CCOc1ccc(-c2cc3cc(OC)c(OC)cc3c(C)n2)cc1` yielded an inhibition of -1.9%. `C/C(=N\N=C1\NC(=O)C(Cc2ccccc2)S1)c1ccccc1` (configuration not stated) showed an inhibition of 2.56%. Molecule `O=c1sc(Nc2ccccc2)nc2ccccc12` has an inhibition of 4.04%. For `C[C@@H]1Cc2c(O)c(O)cc(O)c2C(=O)O1`, the inhibition was -2.99%. In the case of `O=C(O)Cn1nc(-c2ccc(F)cc2)oc1=O`, the inhibition is reported as -1.78%. `CCOc1cc2c(cc1C=O)OC(C)C2` (configuration not stated) was tested, and the inhibition was -3.18%. With `S=c1[nH]nc(-c2cccnc2)n1/N=C/C=C/c1ccco1` the inhibition was 7.53%. In the case of `Cc1ccc2c(c1)C1C=CCC1C(C(=O)O)N2` (configuration not stated), the inhibition is reported as 28% (active). With `CCOC(=O)/C(C#N)=C/Nc1cc(OC)ccc1OC` the inhibition was -9.19%. `Nc1c(C(=O)N2CCOCC2)sc(=S)n1-c1ccccc1` was tested, and the inhibition was 13.9% (active). `C/C(=N\NC(=O)c1ccccc1)c1ccccc1Br` was tested, and the inhibition was 3.08%. Molecule `COc1ccc(C(=O)Nc2ccc([N+](=O)[O-])cn2)c(OC)c1` has an inhibition of 0.14%. `Clc1cccc(/C=N/Nc2ncnc3ccccc23)c1` was tested, and the inhibition was 14.7% (active). For `CCOc1ccc(/C=C2\SC(=S)NC2=O)cc1OC`, the inhibition was 0.99%. With `O=C1CCCC(O)=C1N=Nc1ccc(C(=O)O)cc1` the inhibition was 13.3% (active). Work on `Cc1ccccc1CN1C(=O)CSc2ccc(C(=O)N3CCOCC3)cc21` yielded an inhibition of 0.57%. `Nc1nc2ccccc2cc1S(=O)(=O)c1ccccc1` gave an inhibition of -5.35%. In the case of `CC(=O)NC1=NC(=O)/C(=C/c2cc(C)n(-c3ccc(NC(C)=O)cc3)c2C)S1`, the inhibition is reported as 3.45%. In the case of `O=C(c1ccc(O)cc1)c1ccc(C(=O)O)c(C(=O)O)c1`, the inhibition is reported as 12.8% (active). `CC(=O)Nc1ccc(Nc2nc(C)c([N+](=O)[O-])c(Nc3ccc(NC(C)=O)cc3)n2)cc1` was tested, and the inhibition was -3.57%. In the case of `CS(=O)(=O)N(CC(=O)Nc1ccc(F)cc1F)c1cccc([N+](=O)[O-])c1`, the inhibition is reported as 14.6% (active). For `Cc1oc(/N=C/c2c(O)ccc3ccccc23)c(C#N)c1C`, the inhibition was -4.74%. `Cc1ccc(OCc2ccc(C(=O)Nc3nc4ccccc4n3C)o2)c([N+](=O)[O-])c1` gave an inhibition of 2.65%. `COCCn1c(SCC(=O)c2[nH]c(C)c(C(C)=O)c2C)nc2ccccc21` showed an inhibition of 3.37%. Molecule `COc1ccc(/C=C/C(=O)Nc2cc(C(F)(F)F)ccc2Cl)cc1OC` has an inhibition of -4.68%. `Cc1sc2nc(C3CC3)nc(SCC(=O)N3CC(=O)Nc4ccccc43)c2c1C` showed an inhibition of 2.43%. `CCOc1ccc(N2C(=O)c3cccnc3C2Nc2ccc(C)c(C)c2)cc1` (configuration not stated) gave an inhibition of -5.6%. Molecule `CCCNC(=O)Cn1sc2nc(C)cc(C)c2c1=O` has an inhibition of 9.09%. Work on `O=C(CN(CC1CCCO1)C(=O)CNS(=O)(=O)c1ccc(Cl)cc1)NCC1CCCO1` (configuration not stated) yielded an inhibition of -2.4%. In the case of `Cc1ccc(-c2nc(C)sc2CC(=O)Nc2nnc(C)s2)cc1`, the inhibition is reported as -1.22%. Molecule `COc1ccccc1NC1=C(Cl)C(=O)N(c2ccccc2)C1=O` has an inhibition of 1.83%. With `Cc1ccc(C(=O)C2CCN(CC(=O)NC3CCCCC3)CC2)cc1` the inhibition was 1.4%. `CCCCOC(=O)Nc1ccc(S(=O)(=O)Nc2nccs2)cc1` showed an inhibition of -2.11%. In the case of `O=C(Nc1ccon1)c1ccccc1F`, the inhibition is reported as -0.14%. With `CC1=NN(c2ccccc2)C(=O)/C1=C/c1c(O)n(-c2ccc(F)c(Cl)c2)[nH]c1=O` the inhibition was 13.6% (active). Molecule `Nc1ncnc(Nc2ccc(S(N)(=O)=O)cc2)n1` has an inhibition of -0.83%. For `O=C(CNc1cccc(C(F)(F)F)c1)N/N=C/c1cccc(Br)c1`, the inhibition was -0.17%. Molecule `C#CCCOC(=O)N1C2=NC(C(=O)OC)=C(C(=O)OC)[C@@H]3N(CC=C)c4ccccc4[C@]23C[C@H]1C(=O)OC` has an inhibition of -1.18%. For `O=c1c(C(c2ccccc2)c2c(O)nc3n(c2=O)CCS3)c(O)nc2n1CCS2`, the inhibition was 3.94%. In the case of `Clc1ccc(N=c2ssnc2Cl)cc1`, the inhibition is reported as 19.9% (active). In the case of `CCOC(=O)c1cnc(SCC#N)nc1N`, the inhibition is reported as 0.91%. For `O=C(CCC1CCCCC1)Nc1c2c(nn1-c1ccc(F)cc1)CS(=O)C2` (configuration not stated), the inhibition was -0.99%. With `CCn1c(-c2ccccc2)ccc(C#N)c1=O` the inhibition was 14.1% (active). With `Nc1cc(C(=O)O)c(N)c2c1C(=O)c1ccccc1C2=O` the inhibition was 12.9% (active). Work on `CCOc1ccc(NC(=O)C2=C(C)C(=O)OC23CCC(C)CC3)cc1` (configuration not stated) yielded an inhibition of 3.82%. `Nc1nc(=S)c2ncn(C3CCCC3)c2[nH]1` was tested, and the inhibition was 7.24%. With `CCCCCNC(=O)c1ccc2c(=O)[nH]c3c(C(=O)NCC4CCCO4)sc(=S)n3c2c1` (configuration not stated) the inhibition was -1.14% and 8.81%. `O=C1CC(NCc2ccccc2)C(=O)N1c1ccc(F)cc1` (configuration not stated) gave an inhibition of -3.58%. In the case of `O=C(C(=S)N1CCOCC1)c1c[nH]c2ccccc12`, the inhibition is reported as -1.14%.

— PubChem BioAssay AID1376 (SRMLSC, 2008)
